Screening results: PubChem, National Center for Advancing Translational Sciences (NCATS)
ELG1 repair inh: ELG1-dependent DNA repair inhibition | HEK293T ELG1-luciferase reporter, luminescence, 16 h; DNA damage induced by 5-fluorouridine | hit rate 2.3% among 330,000 | Potency, µM (top dose mostly 46.1 µM), for inactives: at the top dose activity change, negative = inhibition, actives largely listed as inhibitors; further: potency means the concentration at half of the fitted maximal effect; nearly all actives have a fitted effect of over 55% in size
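5-Fluorouridine DNA damage + compound/DMSO, 2,000 cells/well, 16 h, 37 °C/5% CO2. ONE-Glo, 30 min RT, luminescence. Readout = decrease in reporter signal.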
DT40 TDP1 no CPT: qHTS for Inhibitors of human tyrosyl-DNA phosphodiesterase 1 (TDP1): qHTS in cells in absence of CPT. Potency, µM (titrated, usually from 46.2 µM), without a hit: at the top dose activity change, negative = growth inhibition, hits mostly inhibitors. AID 686978, 2013. DT40 Tdp1-/- hTDP1 cells, no CPT, ATP luminescence, 48 h. hit rate 15% among 420,000; further: potency means the concentration at half of the fitted maximal effect; nearly all actives have a fitted effect of over 55% in size
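Growth of hTDP1-complemented DT40 Tdp1-knockout cells is measured by ATP luminescence after at least 48 hr compound exposure at 37 °C, with DMSO substituting for the 20 nM CPT used in the parallel screen.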
IL1B secr inh: inflammasome signaling inhibition, IL-1 beta readout; THP-1 LPS/ATP IL-1B secretion, AlphaLISA, 16 h; stronger effect = lower value; activity change, % at 57.5 µM; hit rate 4.7% among 360,000; AID 743279; in the data active means activity change below about -50%; inconclusive means mostly about -30% to -49%
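Secreted IL-1B measured by AlphaLISA bead assay after 16 h compound exposure of THP-1 cells; compounds (final up to 57.5 uM) added 1 h before LPS (250 ng/mL) and ATP (1.25 mM) stimulation; lower signal means less secretion.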
HT1080 IDH1KD tx: kills HT-1080 cells with IDH1 knockdown. Potency, µM (doses to about 46.1 µM), for the others: at the highest dose activity, negative = toxicity, actives largely listed as cytotoxic. hit rate 2% among 360,000. HT-1080 IDH1 knockdown viability, ATP luminescence, 48 h. AID 686971;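 further: potency means the concentration at half of the fitted maximal effect; 0% = DMSO wells and -100% = cell-free medium wells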
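Viability of IDH1-knockdown HT-1080 fibrosarcoma cells was assessed by CellTiter-Glo after 48 h at 37 °C with titrated compound; concentration-effect curves were classified by fit quality and response size.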
DT40 TDP1 CPT: growth inhibition of DT40 Tdp1-/-;hTDP1 cells with camptothecin (screen for TDP1 inhibitors) | chicken DT40 Tdp1-/-;hTDP1 cells + 20 nM CPT, ATP luminescence, 48 h | Potency, µM (doses to about 46.2 µM), inactives show at the highest dose activity change, negative = growth inhibition, most hits filed as inhibitors | hit rate 12% among 420,000; further: potency means the concentration at half of the fitted maximal effect; nearly all actives have a fitted effect of over 55% in size
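Chicken DT40 Tdp1-/- cells complemented with human TDP1, 400 cells/well, exposed to compounds plus 20 nM camptothecin for at least 48 h at 37 C; viability read as ATP content by CellTiter-Glo luminescence.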
HT1080-NT tox: kills 2HG-producing HT-1080-NT fibrosarcoma cells; HT-1080-NT fibrosarcoma viability, CellTiter-Glo ATP luminescence, 48 h; Potency, µM (doses to about 46.1 µM), for inactives: at the highest dose activity, negative = less viability, usual class: cytotoxic; hit rate 1.6% among 360,000; AID 686970;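 further: NT is the 2HG producing partner of a matched IDH1 knockdown line; potency means the concentration at half of the fitted maximal effect; 0% = DMSO-treated cells and -100% = media-only wells without cells; nearly all actives have a fitted effect of over 55% in size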
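A 48-hour cytotoxicity screen used HT-1080-NT cells plated 2 hours before compound delivery. ATP-based CellTiter-Glo luminescence measured viability, normalized to DMSO and no-cell controls.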
* = called active by the depositor; [ ] = dose if it differs, or a comment. A selection: hits, their analogues and other compounds. The true share with any hit is near 19%. Unless noted, the call rests on the fitted dose curve; in most records, active means well fitted curve in the direction sought with a large enough effect; inconclusive means small, poorly fitted or top-dose-only effect, or another doubt; inactive means no such curve, though single readings can be large; an effect the other way counts as inactive or inconclusive. Unless noted, on the % scale 0 is the no-effect control and ±100 the full control effect.

Screening COc1ccc(CN2CCN(Cc3cccc(F)c3)CC2)cc1OC returned ELG1 repair inh -0.1%, DT40 TDP1 no CPT -24.2%, IL1B secr inh 2.6, HT1080 IDH1KD tx 5.2%, DT40 TDP1 CPT -20.7% and HT1080-NT tox 9.6%.
CCCCCCN1C[C@H](O)[C@@H](n2cc(COC(=O)c3ccccc3)nn2)C[C@@H]1c1ccc(C)cc1 was read as DT40 TDP1 no CPT 16.4µM*, IL1B secr inh -4.3, HT1080 IDH1KD tx -14.8%, DT40 TDP1 CPT inconclusive and HT1080-NT tox -18.5%.
`COc1ccc(CN(CC2CCCO2)C(=O)CN2C(=O)COc3ccccc32)cc1OC` (stereo not given) gave ELG1 repair inh 11.6µM*, DT40 TDP1 no CPT -20.9%, IL1B secr inh -14.1, HT1080 IDH1KD tx -0.3%, DT40 TDP1 CPT -10.8% and HT1080-NT tox -3.4%.
COc1ccc(NC(=O)CN(c2ccc(C)cc2)S(=O)(=O)c2cccc3nonc23)cc1OC was read as DT40 TDP1 no CPT 16.4µM* and DT40 TDP1 CPT -19.3%.
For NCCc1nnc(SCc2ccc(Cl)cc2)o1 the results were DT40 TDP1 no CPT -0.2% and DT40 TDP1 CPT -19.8%.
Screening CCOc1ccc(-c2nc(C(N)=O)c3c(n2)n(-c2ccc4c(c2)OCO4)c(=O)n3CC)cc1 returned DT40 TDP1 no CPT -17.0% and DT40 TDP1 CPT 12.9%.
Cc1cc(C)c(C#N)c(SCC(=O)C(C)(C)C)n1 was read as ELG1 repair inh inconclusive, DT40 TDP1 no CPT -9.5%, IL1B secr inh 19.3, HT1080 IDH1KD tx 14.0%, DT40 TDP1 CPT -1.3% and HT1080-NT tox 7.9%.
For Cc1cccc(Nc2nc(N)nc(N)c2N=O)c1 the results were DT40 TDP1 no CPT 20.6µM*, IL1B secr inh -57.3*, HT1080 IDH1KD tx -15.7%, DT40 TDP1 CPT 25.9µM* and HT1080-NT tox -0.1%.
For CC(C)CC1C(=O)N(Cc2cn(CCC3OCCO3)nn2)CCS(=O)(=O)N1Cc1ccc(-c2ccncc2)cc1 (stereo not given) the results were DT40 TDP1 no CPT 23.1µM*, IL1B secr inh -9.7, HT1080 IDH1KD tx 19.3%, DT40 TDP1 CPT inconclusive and HT1080-NT tox 1.9%.
`C=C(C)C1CC=C(C)/C(=N/NC(=S)Nc2ccccc2)C1` (stereo not given) gave ELG1 repair inh 4.9%, DT40 TDP1 no CPT 6.51µM*, IL1B secr inh 12.9, HT1080 IDH1KD tx 9.1%, DT40 TDP1 CPT 11.6µM* and HT1080-NT tox 12.9%.
`CC(=O)N1CCN(c2ccnc3cc(Cl)ccc23)CC1` gave ELG1 repair inh inconclusive, DT40 TDP1 no CPT -27.5%, IL1B secr inh -18.9, HT1080 IDH1KD tx -5.3%, DT40 TDP1 CPT -13.2% and HT1080-NT tox 5.7%.
`CCOC(=O)c1c(Nc2ccc(C)cc2)nnc(-c2ccccc2)c1-c1ccccc1` gave DT40 TDP1 no CPT 18.4µM* and DT40 TDP1 CPT inconclusive.
`COC(=O)Nc1nc(-c2ccccc2)c(C(=O)c2ccccc2)s1` gave ELG1 repair inh 5.0%, DT40 TDP1 no CPT 0.651µM*, IL1B secr inh 32.7, HT1080 IDH1KD tx inconclusive, DT40 TDP1 CPT 0.82µM* and HT1080-NT tox inconclusive.
`Cc1ccc(NC(=S)c2nc3ccccc3[nH]2)c(C)c1` gave ELG1 repair inh inconclusive, DT40 TDP1 no CPT inconclusive, IL1B secr inh 1.6, HT1080 IDH1KD tx -23.9%, DT40 TDP1 CPT inconclusive and HT1080-NT tox -18.8%.
`CCOC(=O)c1cccc(NC(=O)c2cc(C)nc3c2c(C)nn3-c2ccc(C)cc2)c1` gave DT40 TDP1 no CPT 20.6µM* and DT40 TDP1 CPT inconclusive.
For CCOC(=O)[C@]12CCC=C1N(Cc1ccco1)C(=O)[C@H](CC(=O)N1CCCC1)C2 the results were DT40 TDP1 no CPT -23.5%, IL1B secr inh 61.9, HT1080 IDH1KD tx 0.4%, DT40 TDP1 CPT -16.2% and HT1080-NT tox 16.4%.
`C/C=C/c1ccc(OCCCCOc2ccc(OC)cc2)c(OC)c1` gave ELG1 repair inh 13.5%, DT40 TDP1 no CPT -22.5%, IL1B secr inh -4.2, HT1080 IDH1KD tx 10.7%, DT40 TDP1 CPT -14.0% and HT1080-NT tox 11.8%.
`CC(=O)Nc1ccc(S(=O)(=O)N(C)CC(=O)OCC(=O)N2CCCC2=O)cc1` gave ELG1 repair inh 22.2%, DT40 TDP1 no CPT -2.4%, IL1B secr inh 18.5, HT1080 IDH1KD tx 9.7%, DT40 TDP1 CPT 0.3% and HT1080-NT tox 13.0%.
Screening COc1ccc(S(=O)(=O)Nc2ccc(C(N)=O)cc2)cc1C(=O)N1CCCCCC1 returned ELG1 repair inh 23.9%, DT40 TDP1 no CPT -15.5%, IL1B secr inh 0.9, HT1080 IDH1KD tx 13.3%, DT40 TDP1 CPT 1.0% and HT1080-NT tox 10.0%.
Screening Oc1ccc2ccccc2c1/C=N/Nc1nnc(-c2ncc[nH]2)c2ccccc12 returned ELG1 repair inh inconclusive, DT40 TDP1 no CPT 5.17µM*, IL1B secr inh 69.0, HT1080 IDH1KD tx 5.17µM*, DT40 TDP1 CPT 5.17µM* and HT1080-NT tox 5.8µM*.
Screening CC(=O)n1cc([C@@H]2C=C(C(=O)NCc3ccccc3)O[C@H](OCc3ccc(CO)cc3)C2)c2ccccc21 returned ELG1 repair inh inconclusive, DT40 TDP1 no CPT 9.2µM*, IL1B secr inh inconclusive, HT1080 IDH1KD tx -22.0%, DT40 TDP1 CPT 7.31µM* and HT1080-NT tox -23.6%.
Cc1ccc[n+](CC(=O)c2ccccc2)c1 was read as ELG1 repair inh 4.5%.
